# Test results reported in PubChem BioAssay (NCATS).
# Where “and” joins values, the source holds several entries; their conditions need not be identical. Equal values may be shown once. Results filed as inconclusive are left out. A call without a number means that no potency is given here. Calls of active or inactive are those of the source. Unless noted, calls come from the whole dose curve.
# Columns and labels:
# [1] = Primary qHTS for Huh7 cytotoxicity: counterscreen for inhibitors of MERS-S pseudotyped particle cell entry (AID 1479147); conditions: outcome: dose series up to 57.1 µM unless noted; note: potency is the fitted concentration of half-maximal effect
# [2] = Primary qHTS for inhibitors of SARS-S pseudo-typed particle cell entry (AID 1479145); conditions: outcome: dose series up to 57.1 µM unless noted; note: nearly all actives have a fitted effect of over 45% in size; note: potency is the fitted concentration of half-maximal effect
# [3] = Primary qHTS for Vero E6 cytotoxicity: counterscreen for inhibitors of SARS-S pseudo-typed particle cell entry (AID 1479150); conditions: outcome: dose series up to 57.1 µM unless noted
# [4] = Primary qHTS to identify inhibitors of SARS-CoV-2 cell entry (AID 1645846); conditions: SARS-CoV-2 pseudovirus cell entry assay, luminescence; activity change, negative = inhibition: at 57.1 µM (top of the series) unless noted; note: nearly all actives have a fitted effect of over 45% in size
# In short: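 Entry measured by luciferase signal 48 h after adding SARS-CoV-2-S pseudotyped MLV particles to HEK293-ACE2 cells preincubated 1 h with compounds. Normalisation: bald particles and spike particles.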
# [5] = Primary qHTS for inhibitors of MERS-S pseudo-typed particle cell entry (AID 1479149); conditions: outcome: dose series up to 57.1 µM unless noted; note: nearly all actives have a fitted effect of over 60% in size
# [6] = Cytotoxicity counterscreen for inhibitors of SARS-CoV-2 cell entry (AID 1645845); conditions: outcome: dose series up to 57.1 µM unless noted; note: nearly all actives have a fitted effect of over 50% in size; note: potency is the fitted concentration of half-maximal effect
# In short: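 ATP-content luminescence (ATPLite 1step, 15 min RT) read after 48 h compound exposure of Expi293F cells stably expressing human ACE2; normalized to cells-only wells and media-only wells.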
# [7] = molecular target: Cytochrome P450 2D6 (Homo sapiens) (UniProt P10635); assay: Cytochrome P450 family 2 subfamily D member 6 (CYP2D6) small molecule antagonists: luciferase biochemical (cell-free) qHTS assay (AID 1645840; active = well fitted curve in the direction sought with a large enough effect in the repeat runs; an effect the other way counts as inactive or inconclusive; note: potency is the fitted concentration of half-maximal effect; nearly all actives have a fitted effect of over 55% in size)
# In short: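 P450-Glo CYP2D6 system: proluciferin substrate converted by enzyme to luciferin, read by luminescence proportional to activity. Enzyme-substrate mix with compound 10 min at room temperature, then NADPH regeneration 1 h before detection reagent.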
# [8] = molecular target: Glutathione peroxidase 1 (Homo sapiens) (UniProt P07203); assay: Primary qHTS Assay for Inhibitors of Recombinant Selenoprotein Glutathione Peroxidase 1 (GPX1) (AID 1845191; active = well fitted curve in the direction sought with a large enough effect; an effect the other way counts as inactive or inconclusive; note: nearly all actives have a fitted effect of over 65% in size)
# In short: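 NADPH consumption tracked by fluorescence at 340/450 nm between t=0 and t=15 min, room temperature. Final mix: 10 nM GPX1, 100 nM glutathione reductase, 1 mM GSH, 0.5 mM NADPH, 0.5 mM cumene hydroperoxide, 0.01% BSA; 30 min compound–enzyme preincubation.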
# [9] = molecular target: Phospholipid hydroperoxide glutathione peroxidase GPX4 (Homo sapiens) (UniProt P36969); assay: Primary qHTS Assay for Inhibitors of Recombinant Selenoprotein Glutathione Peroxidase 4 (GPX4) (AID 1845192; active = well fitted curve in the direction sought with a large enough effect; an effect the other way counts as inactive or inconclusive; note: nearly all actives have a fitted effect of over 65% in size)
# In short: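 NADPH consumption followed by fluorescence at 340/450 nm, t=0 and after 15 min at room temperature. Reaction started with cumene hydroperoxide (0.5 mM final) after 30 min compound–GPX4 preincubation; final 200 nM GPX4, 100 nM GR, 1 mM GSH, 0.5 mM NADPH.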
# [10] = Confirmatory qHTS for VERO E6 Cytotoxicity Assay: Counterscreen for SARS-CoV-2 CPE Assay (AID 1508605); note: nearly all actives have a fitted effect of over 60% in size
# Glutathione peroxidase 1 (Homo sapiens), sequence (P07203 whole entry, looked up): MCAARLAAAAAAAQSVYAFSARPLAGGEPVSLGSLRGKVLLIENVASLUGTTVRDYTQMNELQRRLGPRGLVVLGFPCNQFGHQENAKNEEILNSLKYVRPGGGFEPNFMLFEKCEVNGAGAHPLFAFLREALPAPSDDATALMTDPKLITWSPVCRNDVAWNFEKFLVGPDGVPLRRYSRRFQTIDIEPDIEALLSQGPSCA
# Cytochrome P450 2D6 (Homo sapiens), sequence (P10635 whole entry, looked up): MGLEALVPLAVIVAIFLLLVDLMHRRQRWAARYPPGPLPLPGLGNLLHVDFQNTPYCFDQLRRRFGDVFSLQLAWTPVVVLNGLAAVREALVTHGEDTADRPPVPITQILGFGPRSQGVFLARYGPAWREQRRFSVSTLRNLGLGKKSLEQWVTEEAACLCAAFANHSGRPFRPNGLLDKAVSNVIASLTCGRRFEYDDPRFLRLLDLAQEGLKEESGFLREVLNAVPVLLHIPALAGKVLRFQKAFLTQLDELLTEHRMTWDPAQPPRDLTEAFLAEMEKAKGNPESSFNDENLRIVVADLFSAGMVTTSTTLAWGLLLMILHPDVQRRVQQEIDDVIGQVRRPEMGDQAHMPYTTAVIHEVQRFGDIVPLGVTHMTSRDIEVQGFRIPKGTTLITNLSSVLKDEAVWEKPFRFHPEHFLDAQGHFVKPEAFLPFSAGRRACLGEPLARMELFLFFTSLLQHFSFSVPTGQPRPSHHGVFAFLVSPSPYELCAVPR
# Phospholipid hydroperoxide glutathione peroxidase GPX4 (Homo sapiens), sequence (P36969 whole entry, looked up): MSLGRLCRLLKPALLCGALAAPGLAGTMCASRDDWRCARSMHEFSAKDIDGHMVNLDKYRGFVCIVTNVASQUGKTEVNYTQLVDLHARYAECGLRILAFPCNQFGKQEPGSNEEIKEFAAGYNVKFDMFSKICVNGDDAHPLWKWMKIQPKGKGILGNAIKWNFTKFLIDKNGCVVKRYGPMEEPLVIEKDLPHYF
smiles,measurement,setting,value
S=C1SCN(Cc2ccccc2)CN1Cc1ccccc1,Potency,[1],35.5 µM (active)
C(=C\c1ccncc1)/c1ccccc1,Potency,[2],inactive
same,Potency,[3],inactive
same,Potency,[4],inactive
C/C(O)=C(\C#N)C(=O)Nc1ccc(C(F)(F)F)cc1,Potency,[2],inactive
same,Potency,[5],inactive
same,Potency,[6],8.91 µM (active)
CC[C@]12C=CCN3CC[C@@]4(c5cc([C@@]6(C(=O)OC)CC7C[C@@H](C(C)(F)F)CN(Cc8c6[nH]c6ccccc86)C7)c(OC)cc5N(C)[C@H]4[C@@](O)(C(=O)OC)[C@@H]1OC(C)=O)[C@@H]32 (some centres not stated),Potency,[1],inactive
C[C@@]12CCCCC[C@@H](Cc3ccc(O)cc31)[C@H]2N,Potency,[1],inactive
same,Potency,[5],inactive
same,Potency,[3],inactive
same,Potency,[7],16.9 µM (active)
same,Potency,[8],inactive
same,Potency,[9],inactive
OCCOc1ccc(/C(=C(/CCCl)c2ccccc2)c2ccccc2)cc1,Potency,[1],inactive
same,Potency,[5],inactive
same,Potency,[3],inactive
same,Potency,[10],inactive
same,Potency,[6],inactive
same,"activity change, negative = inhibition",[4],-9.9% and -6.02%
Nc1nc(NC2CC2)c2ncn([C@H]3C=C[C@@H](CO)C3)c2n1,Potency,[2],inactive
same,Potency,[5],inactive
same,Potency,[4],inactive
OCCN1CCN(CC/C=C2/c3ccccc3Sc3ccc(Cl)cc32)CC1,Potency,[1],22.4 µM (active)
CC(=O)Nc1c(I)c(C(=O)N[C@H]2C(O)O[C@H](CO)[C@@H](O)[C@@H]2O)c(I)c(N(C)C(C)=O)c1I (some centres not stated),Potency,[1],inactive
same,Potency,[5],inactive
same,Potency,[3],inactive
same,Potency,[6],inactive
Cc1cc(-c2ccc(N=Nc3ccc4c(S(=O)(=O)O)cc(S(=O)(=O)O)c(N)c4c3O)c(C)c2)ccc1N=Nc1ccc2c(S(=O)(=O)O)cc(S(=O)(=O)O)c(N)c2c1O,Potency,[2],inactive
same,Potency,[5],inactive
same,"activity change, negative = inhibition",[4],-2.58%
COc1cc2c(cc1O)CCN[C@]21CS[C@@H]2c3c(OC(C)=O)c(C)c4c(c3[C@H](COC1=O)N1[C@@H]2[C@H]2c3c(cc(C)c(OC)c3O)C[C@@H]([C@@H]1O)N2C)OCO4,"activity change, negative = inhibition",[2],-93.9% [at 11.4 µM] (inactive)
same,"activity change, negative = inhibition",[5],-71.9% [at 11.4 µM] (inactive)
same,"activity change, negative = inhibition",[4],-92.8% [at 11.3 µM]
COc1ccc2c(=O)c(C)c(-c3ccccc3)oc2c1CN(C)C,Potency,[1],inactive
same,Potency,[5],inactive
same,Potency,[3],inactive
COc1cc([C@@H]2c3cc4c(cc3C(O[C@@H]3O[C@@H]5CO[C@@H](c6cccs6)OC5[C@H](O)[C@H]3O)C3COC(=O)[C@@H]32)OCO4)cc(OC)c1O (some centres not stated),Potency,[2],1 µM (active)
same,Potency,[5],inactive
same,"activity change, negative = inhibition",[4],-95.7%
CC(=O)O[C@H]1C[C@@H]2CC[C@@H]3[C@H](CC[C@@]4(C)[C@H]3C[C@H](N3CC[N+](C)(C)CC3)[C@@H]4OC(C)=O)[C@@]2(C)C[C@@H]1N1CC[N+](C)(C)CC1,Potency,[1],inactive
same,Potency,[5],inactive
same,Potency,[3],inactive
CON=C1C[C@]2(C[C@@H]3C[C@@H](C/C=C(\C)C[C@@H](C)/C=C/C=C4\CO[C@@H]5[C@H](O)C(C)=C[C@@H](C(=O)O3)[C@]45O)O2)O[C@H](/C(C)=C/C(C)C)[C@H]1C,Potency,[1],inactive
same,Potency,[5],inactive
same,Potency,[3],inactive
same,Potency,[6],inactive
O=C(NC1CCN(CCCCC2(C(=O)NCC(F)(F)F)c3ccccc3-c3ccccc32)CC1)c1ccccc1-c1ccc(C(F)(F)F)cc1,Potency,[1],31.6 µM (active)
CC1(S(=O)(=O)O)CC(=O)c2ccccc2C1=O (configuration not stated),Potency,[2],inactive
same,Potency,[3],inactive
CCCOc1ccc2nc(NC(=O)OC)sc2c1,Potency,[1],inactive
same,Potency,[5],inactive
COc1ccc2c(c1)OC(C)(C)C(c1ccccc1)C2c1ccc(OCCN2CCCC2)cc1 (configuration not stated),Potency,[2],inactive
same,Potency,[3],inactive
same,Potency,[6],inactive
CCc1cc2c(cc1CC)CC(NC[C@H](O)c1ccc(O)c3[nH]c(=O)ccc13)C2,Potency,[2],inactive
same,Potency,[3],inactive
